TGFb SMAD3 inh – qHTS for Inhibitors of TGF-b. HepG2 CAGA-GFP TGF-b/SMAD3 reporter, GFP fluorescence, 18 h; TGF-beta stimulated, 500 pg/mL final. Potency, µM (series often up to 46.1 µM), for inactives: top-dose activity, negative = inhibition, hits mostly inhibitors. actives 1.2% (n = 410,000); further: on the % scale 0 is the no-effect control and ±100 the full control effect; nearly all actives have a fitted effect of over 65% in size
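TGF-beta reporter screen: HEPG2 CAGA-GFP, 1% FBS, 500 pg/mL TGF-beta final, 18 h; per-cell GFP summed per well; curves fitted and categorized by class.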
DT40 TDP1 no CPT – qHTS for Inhibitors of human tyrosyl-DNA phosphodiesterase 1 (TDP1): qHTS in cells in absence of CPT | DT40 Tdp1-/- hTDP1 cells, no CPT, ATP luminescence, 48 h | Potency, µM (doses to about 46.2 µM), for inactives: at the highest dose activity change, negative = growth inhibition, hits mostly inhibitors | actives 15% (n = 420,000) | AID 686978, 2013; further: on the % scale 0 is the no-effect control and ±100 the full control effect; nearly all actives have a fitted effect of over 55% in size
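Seeded 400 DT40-hTDP1 cells/well (vehicle DMSO, no 20 nM CPT); pinned compounds; ≥48 hr at 37 °C; CellTiter-Glo luminescence as viability measure.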
TDP1 cell CPT – qHTS for Inhibitors of human tyrosyl-DNA phosphodiesterase 1 (TDP1): qHTS in cells in presence of CPT; actives 12% (n = 420,000); chicken DT40 Tdp1-/-;hTDP1 cells + 20 nM CPT, ATP luminescence, 48 h; Potency, µM (highest dose often 46.2 µM), for inactives: at the highest dose activity change, negative = growth inhibition, actives largely listed as inhibitors; AID 686979, 2013; further: on the % scale 0 is the no-effect control and ±100 the full control effect; nearly all actives have a fitted effect of over 55% in size
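Chicken DT40 Tdp1-/- cells complemented with human TDP1, 400 cells/well, exposed to compounds plus 20 nM camptothecin for at least 48 h at 37 C; viability read as ATP content by CellTiter-Glo luminescence.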
S2 tox – Viability Counterscreen for Primary qHTS for Inhibitors of ATXN expression; S2 cells (HEK-293 line with an ATXN2-luciferase reporter) viability, CellTiter-Fluor protease fluorescence, 24 h; Potency, µM (titrated, usually from 56.7 µM), actives largely listed as cytotoxic; actives 0.49% (n = 400,000); further: nearly all actives have a fitted effect of over 40% in size
ATXN2 expr inh – Primary qHTS for Inhibitors of ATXN expression; HEK-293 ATXN2-luciferase reporter, luminescence, 24 h; Potency, µM (titrated, usually from 57 µM), for inactives: top-dose activity change, negative = inhibition, actives largely listed as inhibitors; actives 0.72% (n = 360,000); further: on the % scale 0 is the no-effect control and ±100 the full control effect; nearly all actives have a fitted effect of over 55% in size
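qHTS (up to 57 uM final) was run with 24 h compound exposure of reporter cells at 37 °C. Each well was multiplexed: SteadyGlo luminescence measured ATXN2-luciferase expression after a fluorogenic Gly-Phe-AFC viability readout (25 uM final).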
HepG2 tox – qHTS for Inhibitors of TGF-b: Cytotox Counterscreen; HepG2 CAGA-GFP viability, ATP luminescence, 18 h; AID 588856, 2011; actives 0.76% (n = 410,000); Potency, µM (highest dose often 46.1 µM), without a hit: top-dose activity change, negative = cytotoxicity, hits mostly cytotoxic
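CellTiter-Glo luminescence gave cytotoxicity after 18 hours at 37 degrees C. The cells were HepG2 CAGA-GFP in 1% FBS DMEM, stimulated with 500 pg/mL TGF-beta after compound addition. %Activity was normalised to no-cell wells (complete cell-killing) and DMSO (no toxicity), and curves were fitted and classified.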
An asterisk follows results filed as active; [ ] = dose if it differs, or a comment. Shown are actives, neighbours in structure and some others; about 17% of the full set was active somewhere. The call rests on the fitted dose curve; in most records, active means well fitted curve in the direction sought with a large enough effect; inconclusive means small, poorly fitted or top-dose-only effect, or another doubt; inactive means no such curve, though single readings can be large; an effect the other way counts as inactive or inconclusive. Potency means the concentration at half of the fitted maximal effect.

`CCOc1ccc2oc(C(=O)NCC(c3ccco3)N(C)C)c(C)c2c1` (stereo not given) gave TGFb SMAD3 inh 0%, DT40 TDP1 no CPT 23µM*, TDP1 cell CPT 16µM*, S2 tox inactive, ATXN2 expr inh 6% and HepG2 tox -11%.
Screening O=C(CSc1nnc(NC(=O)C2CC2)s1)NCc1ccccc1Cl returned TGFb SMAD3 inh -17%, DT40 TDP1 no CPT -11%, TDP1 cell CPT -17%, S2 tox inactive, ATXN2 expr inh -7% and HepG2 tox -3%.
For COCCNC(=O)C1(C)CCCN(C(=O)c2cc(C)oc2C)C1 (stereo not given) the results were TGFb SMAD3 inh -4%, DT40 TDP1 no CPT 7%, TDP1 cell CPT 3%, S2 tox inactive, ATXN2 expr inh 0% and HepG2 tox 6%.
Screening CCCCC1(CC(=O)OCC)C(=O)N(c2ccccc2)N(c2ccccc2)C1=O returned TGFb SMAD3 inh -4%, DT40 TDP1 no CPT inconclusive, TDP1 cell CPT 1%, S2 tox inactive, ATXN2 expr inh -4% and HepG2 tox -14%.
`CC(OC(=O)CC1Sc2ccccc2NC1=O)C(=O)N(C)Cc1ccccc1` (stereo not given) gave TGFb SMAD3 inh 4%, DT40 TDP1 no CPT 21µM*, TDP1 cell CPT inconclusive, S2 tox inactive, ATXN2 expr inh 24% and HepG2 tox -9%.
For Cn1c(=O)cc(SCC(=O)Nc2cccc(C#N)c2)c2ccc(Cl)cc21 the results were TGFb SMAD3 inh -1%, DT40 TDP1 no CPT -22%, TDP1 cell CPT -17%, S2 tox inactive, ATXN2 expr inh -6% and HepG2 tox -13%.
C/C=C(\C)C(=O)NCCN1C2=NC[C@H](Cc3ccccc3)N2C[C@@H]1Cc1ccc(OC)cc1 was read as TGFb SMAD3 inh -7%, DT40 TDP1 no CPT inconclusive, TDP1 cell CPT inconclusive, S2 tox inactive, ATXN2 expr inh -12% and HepG2 tox -18%.
For CCN(c1ccccc1)S(=O)(=O)c1ccc(C(=O)Nc2ncccc2O)cc1 the results were TGFb SMAD3 inh 1%, DT40 TDP1 no CPT inconclusive, TDP1 cell CPT inconclusive, S2 tox inactive, ATXN2 expr inh -13% and HepG2 tox -26%.
Screening COc1ccc(CCNC(=O)COc2coc(CN3c4ccccc4CC3C)cc2=O)cc1OC (stereo not given) returned TGFb SMAD3 inh -7%, DT40 TDP1 no CPT 16µM*, TDP1 cell CPT inconclusive, S2 tox inactive, ATXN2 expr inh -11% and HepG2 tox -3%.
O=C1NC(=S)N/C1=C/c1ccc2c(c1)OCO2 was read as TGFb SMAD3 inh 5%, DT40 TDP1 no CPT 5.8µM*, TDP1 cell CPT inconclusive, S2 tox inactive and HepG2 tox -30%.
For CCOc1cc(N2CCOCC2)c(OCC)cc1NC(=O)c1cc(S(=O)(=O)N2CCOCC2)ccc1Cl the results were TGFb SMAD3 inh inconclusive, DT40 TDP1 no CPT -103%, TDP1 cell CPT -110%, S2 tox inconclusive, ATXN2 expr inh -7% and HepG2 tox 3%.
Screening CC(=O)Nc1cccc(C(=O)N2CCN(S(=O)(=O)c3ccc(C4CCCCC4)cc3)CC2)c1 returned TGFb SMAD3 inh inconclusive, DT40 TDP1 no CPT 23µM*, TDP1 cell CPT inconclusive, S2 tox inactive and HepG2 tox -17%.
Cc1ccc(Cn2c(=O)n(CC3CCC(C(=O)N4CCOCC4)CC3)c(=O)c3sccc32)cc1 (stereo not given) was read as TGFb SMAD3 inh 10%, DT40 TDP1 no CPT 16µM*, TDP1 cell CPT 21µM*, S2 tox inactive, ATXN2 expr inh 3% and HepG2 tox 1%.
For Cc1nc(-c2cccc(NC(=O)c3cccc(S(=O)(=O)N4CCCC4)c3)c2)cs1 the results were TGFb SMAD3 inh -30%, DT40 TDP1 no CPT 23µM*, TDP1 cell CPT inconclusive, S2 tox inconclusive, ATXN2 expr inh inconclusive and HepG2 tox -5%.
O=C1CCCC2=C1C(c1ccco1)Nc1ccc(C(=O)c3ccccc3)cc1N2 (stereo not given) was read as TGFb SMAD3 inh -21%, DT40 TDP1 no CPT 12µM*, TDP1 cell CPT 15µM*, S2 tox inactive, ATXN2 expr inh 2% and HepG2 tox 11%.
For CC1(C)CC(=O)c2cc(N=C/C(C(=O)c3ccccc3)=C(\O)c3ccccc3)c(=O)oc2C1 the results were TGFb SMAD3 inh -8%, DT40 TDP1 no CPT inconclusive, TDP1 cell CPT inconclusive, S2 tox inactive and HepG2 tox -9%.
Screening Cc1cc(C)c(S(=O)(=O)NCCc2cc3c(C)ccc(C)c3[nH]c2=O)c(C)c1 returned TGFb SMAD3 inh 8%, DT40 TDP1 no CPT 3.7µM*, TDP1 cell CPT 7.3µM*, S2 tox inactive, ATXN2 expr inh 0% and HepG2 tox -3%.
Cc1nn(Cc2ccc(Cl)cc2Cl)c(C)c1NC(=O)c1sc2ccccc2c1Cl was read as TGFb SMAD3 inh -3%, DT40 TDP1 no CPT -28%, TDP1 cell CPT -26%, S2 tox inconclusive, ATXN2 expr inh -33% and HepG2 tox -1%.
Cc1cccc(N2CCN(c3ccc4cc(S(=O)(=O)N5CCC(C)CC5)ccc4n3)CC2)c1C was read as TGFb SMAD3 inh 22%, DT40 TDP1 no CPT -16%, TDP1 cell CPT 1%, S2 tox inactive, ATXN2 expr inh 13% and HepG2 tox 12%.
For CCOc1ccccc1NC(=O)CC1Nc2cc(C)c(C)cc2NC1=O (stereo not given) the results were TGFb SMAD3 inh 0%, DT40 TDP1 no CPT inconclusive, TDP1 cell CPT 18µM*, S2 tox inactive, ATXN2 expr inh -7% and HepG2 tox -11%.
`O=C(Nc1ccc(C(=O)N2CCCC2)cc1)c1cc(F)c(F)cc1Cl` gave TGFb SMAD3 inh -2%, DT40 TDP1 no CPT -14%, TDP1 cell CPT -24%, S2 tox inactive and HepG2 tox -34%.
For CC1(C(=O)NS(=O)(=O)c2ccccc2)CCN1C(=O)CCc1ccccc1 (stereo not given) the results were TGFb SMAD3 inh 12%, DT40 TDP1 no CPT -11%, TDP1 cell CPT -42%, S2 tox inactive, ATXN2 expr inh -1% and HepG2 tox 4%.
Screening Cc1cccc(C(=O)N/N=C/c2ccccn2)c1 returned TGFb SMAD3 inh inconclusive, DT40 TDP1 no CPT 15µM*, TDP1 cell CPT inconclusive, S2 tox inconclusive, ATXN2 expr inh -18% and HepG2 tox -20%.

Bioassay records as filed in PubChem.
